About 7,900 targets were measured; listed, in parts, are those with a hit and a random draw of the rest. About 0.6% of all pairs of compound and target were hits. A number with no mark means an inactive call.
Tests used:
Assay in all cases: log2 fold change, soluble protein after heating vs DMSO (PISA); higher = thermal stabilisation; K562 cells, 10 uM, 30 min; active = over 0.2 and 3.5 SD of the protein, either way, in both replicates (recomputed)
[1] = compound: CC[C@@H]1C(=O)N(C)c2cnc(Nc3ccc(C(=O)NC4CCN(C)CC4)cc3OC)nc2N1C1CCCC1
Summary of the method: (§1)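 K562 cells at 2×10^6 cells/mL were exposed to 10 μM compound for 30 min, then aliquots were heated for 3 min across 48°C-58°C, pooled, and extracted in PBS containing 0.5% NP-40 at 4°C. The supernatant after 21,000xg for 90 min was taken as soluble protein and measured by TMTpro 16plex LC-MS/MS with channel sums equalised. Thermal stability is reported relative to control samples, with values from duplicates. Fold changes are given on a log2 scale.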

volasertib = compound: CC[C@@H]1C(=O)N(C)c2cnc(Nc3ccc(C(=O)N[C@H]4CC[C@H](N5CCN(CC6CC6)CC5)CC4)cc3OC)nc2N1C(C)C [volasertib]
Summary of the method: as §1

[2] = compound: CC[C@H](C)N1C=C(C2=C(C=C(C=C21)C3=CN=C(C=C3)N4CCNCC4)C(=O)NCC5=C(C=C(NC5=O)C)C)C
Summary of the method: as §1

epoxomicin = compound: CC[C@H](C)[C@@H](C(=O)N[C@@H]([C@@H](C)O)C(=O)N[C@@H](CC(C)C)C(=O)[C@]1(CO1)C)NC(=O)[C@H]([C@@H](C)CC)N(C)C(=O)C [epoxomicin]
Summary of the method: as §1

[3] = compound: CCn1c(C(=O)N(C2CC2)C2CC2)cc2c3c(ncn3C)c(Nc3cc(C)n(C)n3)nc21
Summary of the method: as §1

[4] = compound: CCn1cc(-c2ccnc3[nH]c(-c4cccc(CN(C)C)c4)cc23)c(-c2ccc(NC(=O)N(C)C)cc2)n1
Summary of the method: as §1

[5] = compound: CN(C)CC(=O)Nc1ccc2[nH]c(=O)c3ccccc3c2c1
Summary of the method: as §1

rosiglitazone = compound: CN(CCOC1=CC=C(C=C1)C[C@H]2C(=O)NC(=O)S2)C3=CC=CC=N3 (racemic) [rosiglitazone]
Summary of the method: as §1

[6] = compound: CN1C2=C(C3=C1C(=O)N(N=C3)CC4=CC(=CC=C4)N)SC(=C2)S(=O)C
Summary of the method: as §1

[7] = compound: CN1CCC(CNc2ccc3ncc(-c4cccc(OC(F)(F)F)c4)n3n2)CC1
Summary of the method: as §1

saracatinib = compound: CN1CCN(CCOc2cc(OC3CCOCC3)c3c(Nc4c(Cl)ccc5c4OCO5)ncnc3c2)CC1 [saracatinib]
Summary of the method: as §1

sotrastaurin = compound: CN1CCN(c2nc(C3=C(c4c[nH]c5ccccc45)C(=O)NC3=O)c3ccccc3n2)CC1 [sotrastaurin]
Summary of the method: as §1

alvocidib = compound: CN1CC[C@H](c2c(O)cc(O)c3c(=O)cc(-c4ccccc4Cl)oc23)[C@H](O)C1 [alvocidib]
Summary of the method: as §1

Tubastatin A = compound: CN1CCc2c(c3ccccc3n2Cc2ccc(C(=O)NO)cc2)C1 [Tubastatin A]
Summary of the method: as §1

[8] = compound: CNC(=O)C1=CC=CC=C1NC2=NC(=NC=C2Cl)NC3=C(C=C(C=C3)N4CCOCC4)OC
Summary of the method: as §1

defactinib = compound: CNC(=O)c1ccc(Nc2ncc(C(F)(F)F)c(NCc3nccnc3N(C)S(C)(=O)=O)n2)cc1 [defactinib]
Summary of the method: as §1

rucaparib = compound: CNCc1ccc(-c2[nH]c3cc(F)cc4c3c2CCNC4=O)cc1 [rucaparib]
Summary of the method: as §1

[9] = compound: CNc1nc(-c2ccc3c(N)n[nH]c3c2)cc(N2C[C@@H](C(=O)NC3CCCCC3)CC[C@H]2C)n1
Summary of the method: as §1

encorafenib = compound: COC(=O)N[C@@H](C)CNc1nccc(-c2cn(C(C)C)nc2-c2cc(Cl)cc(NS(C)(=O)=O)c2F)n1 [encorafenib]
Summary of the method: as §1

[10] = compound: COC(=O)[C@H](CCSC)NC(=O)C1=C(C=C(C=C1)NC[C@H](CS)N)C2=CC=CC=C2
Summary of the method: as §1

Chain of UniProt Q13586 (Q13586 whole entry, looked up): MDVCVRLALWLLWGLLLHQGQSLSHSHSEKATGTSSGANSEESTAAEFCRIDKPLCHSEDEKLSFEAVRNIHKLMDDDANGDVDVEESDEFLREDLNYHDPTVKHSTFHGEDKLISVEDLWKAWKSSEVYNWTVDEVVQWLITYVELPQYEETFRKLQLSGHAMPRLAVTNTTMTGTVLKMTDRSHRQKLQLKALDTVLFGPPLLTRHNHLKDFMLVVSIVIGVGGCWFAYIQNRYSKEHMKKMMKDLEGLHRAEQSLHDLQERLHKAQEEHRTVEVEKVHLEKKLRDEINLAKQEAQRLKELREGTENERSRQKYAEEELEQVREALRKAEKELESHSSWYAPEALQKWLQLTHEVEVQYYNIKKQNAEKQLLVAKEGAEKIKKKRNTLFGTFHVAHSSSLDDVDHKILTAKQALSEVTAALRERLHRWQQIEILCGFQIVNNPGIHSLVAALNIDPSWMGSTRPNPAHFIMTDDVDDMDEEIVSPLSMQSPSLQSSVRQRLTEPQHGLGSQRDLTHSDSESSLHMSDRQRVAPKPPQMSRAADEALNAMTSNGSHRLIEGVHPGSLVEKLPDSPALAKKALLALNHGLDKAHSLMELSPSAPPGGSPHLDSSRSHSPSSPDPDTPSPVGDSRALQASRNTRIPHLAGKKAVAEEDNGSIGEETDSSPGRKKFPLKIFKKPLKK
Chain of UniProt P51687 (P51687 whole entry, looked up): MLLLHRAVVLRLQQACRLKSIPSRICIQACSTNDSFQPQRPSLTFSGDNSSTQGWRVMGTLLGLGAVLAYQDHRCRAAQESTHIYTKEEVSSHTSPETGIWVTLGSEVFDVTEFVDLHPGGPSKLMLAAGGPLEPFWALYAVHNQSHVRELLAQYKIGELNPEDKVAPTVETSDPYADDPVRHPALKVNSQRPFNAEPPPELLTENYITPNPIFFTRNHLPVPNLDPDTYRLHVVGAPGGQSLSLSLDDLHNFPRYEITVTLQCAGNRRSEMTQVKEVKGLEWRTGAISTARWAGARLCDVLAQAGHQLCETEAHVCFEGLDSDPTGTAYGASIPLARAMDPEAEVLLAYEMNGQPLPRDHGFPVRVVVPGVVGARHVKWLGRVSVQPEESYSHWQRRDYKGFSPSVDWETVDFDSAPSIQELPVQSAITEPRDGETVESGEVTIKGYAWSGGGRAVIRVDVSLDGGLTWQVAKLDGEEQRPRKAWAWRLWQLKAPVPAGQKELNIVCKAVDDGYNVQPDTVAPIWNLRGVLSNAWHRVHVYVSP
Chain of UniProt O00506 (O00506 whole entry, looked up): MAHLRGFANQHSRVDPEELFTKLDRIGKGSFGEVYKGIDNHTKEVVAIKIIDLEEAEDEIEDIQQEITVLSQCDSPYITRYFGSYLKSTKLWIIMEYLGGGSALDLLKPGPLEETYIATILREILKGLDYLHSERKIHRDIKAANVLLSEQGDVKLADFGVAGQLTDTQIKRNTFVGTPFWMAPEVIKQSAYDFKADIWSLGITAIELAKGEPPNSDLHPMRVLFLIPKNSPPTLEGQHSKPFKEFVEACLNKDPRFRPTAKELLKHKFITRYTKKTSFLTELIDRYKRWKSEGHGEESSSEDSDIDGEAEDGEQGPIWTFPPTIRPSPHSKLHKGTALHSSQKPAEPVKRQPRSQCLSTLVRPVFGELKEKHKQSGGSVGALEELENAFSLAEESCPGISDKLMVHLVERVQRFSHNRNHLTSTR
Chain of UniProt P02786 (P02786 whole entry, looked up): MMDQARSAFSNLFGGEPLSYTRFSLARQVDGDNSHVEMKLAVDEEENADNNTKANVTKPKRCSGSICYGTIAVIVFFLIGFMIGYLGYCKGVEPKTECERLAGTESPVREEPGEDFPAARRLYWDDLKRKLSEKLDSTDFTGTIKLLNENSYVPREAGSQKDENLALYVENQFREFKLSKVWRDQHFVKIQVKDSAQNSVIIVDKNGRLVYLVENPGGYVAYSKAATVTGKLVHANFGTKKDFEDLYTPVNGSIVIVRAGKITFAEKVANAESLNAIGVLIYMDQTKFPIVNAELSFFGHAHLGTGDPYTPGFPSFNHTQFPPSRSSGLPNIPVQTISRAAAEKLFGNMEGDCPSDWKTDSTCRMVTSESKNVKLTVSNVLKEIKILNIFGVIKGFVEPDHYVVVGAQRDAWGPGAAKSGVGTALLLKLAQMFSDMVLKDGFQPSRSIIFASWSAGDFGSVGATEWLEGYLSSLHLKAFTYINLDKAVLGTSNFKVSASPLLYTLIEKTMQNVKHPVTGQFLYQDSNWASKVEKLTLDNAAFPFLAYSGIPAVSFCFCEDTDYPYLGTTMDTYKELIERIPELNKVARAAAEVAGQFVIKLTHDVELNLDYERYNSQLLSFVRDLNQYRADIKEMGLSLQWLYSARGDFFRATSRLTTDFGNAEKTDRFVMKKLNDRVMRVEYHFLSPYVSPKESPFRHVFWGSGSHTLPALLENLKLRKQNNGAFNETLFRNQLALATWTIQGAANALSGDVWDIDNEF
Chain of UniProt Q02447 (Q02447 whole entry, looked up): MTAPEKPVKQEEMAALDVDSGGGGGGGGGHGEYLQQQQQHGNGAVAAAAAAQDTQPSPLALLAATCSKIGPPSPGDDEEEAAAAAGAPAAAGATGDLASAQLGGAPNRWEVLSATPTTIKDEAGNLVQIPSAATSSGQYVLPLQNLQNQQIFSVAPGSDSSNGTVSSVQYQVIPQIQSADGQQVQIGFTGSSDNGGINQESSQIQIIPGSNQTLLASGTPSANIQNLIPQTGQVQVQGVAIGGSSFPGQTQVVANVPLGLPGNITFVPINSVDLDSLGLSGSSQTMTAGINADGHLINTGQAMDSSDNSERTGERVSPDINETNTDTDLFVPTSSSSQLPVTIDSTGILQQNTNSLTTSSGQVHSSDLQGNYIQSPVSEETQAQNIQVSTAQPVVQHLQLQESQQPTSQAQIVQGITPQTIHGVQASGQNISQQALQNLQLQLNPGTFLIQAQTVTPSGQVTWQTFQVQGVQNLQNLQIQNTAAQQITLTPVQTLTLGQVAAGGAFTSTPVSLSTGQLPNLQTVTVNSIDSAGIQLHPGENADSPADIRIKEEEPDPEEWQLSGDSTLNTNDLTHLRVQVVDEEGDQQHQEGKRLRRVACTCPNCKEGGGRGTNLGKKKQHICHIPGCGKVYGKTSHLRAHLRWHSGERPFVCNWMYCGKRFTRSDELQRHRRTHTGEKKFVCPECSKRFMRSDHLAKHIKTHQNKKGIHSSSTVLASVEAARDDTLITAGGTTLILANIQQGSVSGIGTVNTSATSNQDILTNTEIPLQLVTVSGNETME
Chain of UniProt O60264 (O60264 whole entry, looked up): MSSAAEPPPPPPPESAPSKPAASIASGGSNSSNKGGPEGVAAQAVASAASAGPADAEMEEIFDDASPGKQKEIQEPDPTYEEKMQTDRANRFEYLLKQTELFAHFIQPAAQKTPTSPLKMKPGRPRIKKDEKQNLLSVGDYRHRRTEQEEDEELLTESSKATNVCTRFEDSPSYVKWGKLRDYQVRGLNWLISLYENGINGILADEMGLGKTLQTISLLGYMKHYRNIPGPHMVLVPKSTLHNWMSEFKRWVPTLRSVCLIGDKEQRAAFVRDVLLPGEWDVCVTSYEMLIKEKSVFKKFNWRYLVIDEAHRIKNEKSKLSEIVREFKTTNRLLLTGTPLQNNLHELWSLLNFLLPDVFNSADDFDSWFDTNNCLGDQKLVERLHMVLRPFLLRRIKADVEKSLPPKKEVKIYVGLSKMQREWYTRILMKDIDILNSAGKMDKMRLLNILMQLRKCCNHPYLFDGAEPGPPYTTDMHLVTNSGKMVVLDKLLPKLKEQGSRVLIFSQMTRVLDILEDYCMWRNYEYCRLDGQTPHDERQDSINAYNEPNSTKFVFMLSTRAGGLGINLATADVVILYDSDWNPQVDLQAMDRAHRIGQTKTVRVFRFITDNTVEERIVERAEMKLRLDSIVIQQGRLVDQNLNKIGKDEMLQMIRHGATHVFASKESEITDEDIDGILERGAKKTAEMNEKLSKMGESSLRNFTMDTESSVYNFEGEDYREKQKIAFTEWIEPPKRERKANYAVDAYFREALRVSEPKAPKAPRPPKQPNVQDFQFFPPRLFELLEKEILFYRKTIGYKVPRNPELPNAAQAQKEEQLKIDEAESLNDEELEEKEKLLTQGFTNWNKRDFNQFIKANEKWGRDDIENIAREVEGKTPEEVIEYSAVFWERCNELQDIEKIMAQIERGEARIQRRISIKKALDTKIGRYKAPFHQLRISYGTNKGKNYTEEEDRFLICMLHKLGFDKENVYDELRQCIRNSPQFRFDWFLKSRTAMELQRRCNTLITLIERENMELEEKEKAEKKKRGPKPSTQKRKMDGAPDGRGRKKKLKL
Chain of UniProt Q15796 (Q15796 whole entry, looked up): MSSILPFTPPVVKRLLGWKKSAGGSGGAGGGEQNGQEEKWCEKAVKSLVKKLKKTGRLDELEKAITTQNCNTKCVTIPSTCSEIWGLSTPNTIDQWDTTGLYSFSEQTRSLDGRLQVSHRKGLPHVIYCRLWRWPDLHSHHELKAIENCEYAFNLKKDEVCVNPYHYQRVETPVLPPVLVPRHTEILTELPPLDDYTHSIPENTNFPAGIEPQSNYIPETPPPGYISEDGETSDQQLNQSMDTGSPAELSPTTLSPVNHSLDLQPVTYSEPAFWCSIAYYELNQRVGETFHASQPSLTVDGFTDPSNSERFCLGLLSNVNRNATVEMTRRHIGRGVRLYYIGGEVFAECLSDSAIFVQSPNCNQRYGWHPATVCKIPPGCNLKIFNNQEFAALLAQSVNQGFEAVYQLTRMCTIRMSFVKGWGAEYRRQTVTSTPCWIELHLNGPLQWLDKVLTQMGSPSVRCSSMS
Chain of UniProt Q00059 (Q00059 whole entry, looked up): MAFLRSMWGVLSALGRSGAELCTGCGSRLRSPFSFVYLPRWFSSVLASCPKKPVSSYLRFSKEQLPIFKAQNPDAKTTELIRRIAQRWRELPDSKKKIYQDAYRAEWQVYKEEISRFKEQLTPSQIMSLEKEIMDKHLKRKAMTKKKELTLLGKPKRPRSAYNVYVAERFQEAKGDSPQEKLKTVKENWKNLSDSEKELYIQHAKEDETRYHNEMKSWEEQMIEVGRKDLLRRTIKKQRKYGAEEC

Row | Target | log2 fold change [1] | log2 fold change (volasertib) | log2 fold change [2] | log2 fold change (epoxomicin) | log2 fold change [3] | log2 fold change [4] | log2 fold change [5] | log2 fold change (rosiglitazone) | log2 fold change [6] | log2 fold change [7] | log2 fold change (saracatinib) | log2 fold change (sotrastaurin) | log2 fold change (alvocidib) | log2 fold change (Tubastatin A) | log2 fold change [8] | log2 fold change (defactinib) | log2 fold change (rucaparib) | log2 fold change [9] | log2 fold change (encorafenib) | log2 fold change [10]
1 | SMARCA5 (UniProt O60264) | -0.242 | -0.333 | 0.045 | 0.092 | -0.088 | -0.06 | 0.053 | -0.003 | 0.121 | 0.076 | -0.084 | -0.235 | -0.193 | 0.082 | 0.038 | -0.145 | 0.035 | 0.065 | 0.116 | 0.01
2 | TAX1BP1 (UniProt Q86VP1) | -0.144 | -0.298 (active) | -0.081 | -0.027 | 0.055 | -0.067 | 0 | -0.011 | -0.001 | 0.003 | 0.016 | -0.057 | -0.028 | -0.01 | -0.016 | -0.038 | -0.003 | -0.06 | 0.025 | 0.054
3 | SP3 (UniProt Q02447) | 0.03 | 0.104 | -0.019 | -0.194 | 0.025 | 0.068 | -0.074 | -0.062 | 0.058 | 0.028 | 0.048 | -0.122 | 0.033 | -0.205 | -0.032 | 0.042 | -0.004 | -0.05 | -0.053 | 0.04
4 | TFRC (UniProt P02786) | -0.589 (active) | -0.417 (active) | -0.035 | -0.009 | 0.051 | -0.005 | 0.004 | -0.007 | -0.033 | -0.289 (active) | 0.008 | 0.005 | 0.01 | -0.028 | 0.029 | -0.03 | -0.003 | -0.056 | 0.019 | -0.004
5 | TFAM (UniProt Q00059) | 0.058 | 0.059 | 0.007 | -0.053 | 0.035 | 0.062 | -0.074 | -0.017 | 0.098 | 0.049 | -0.017 | 0.052 | 0.116 | 0.052 | -0.008 | 0.107 | 0.042 | -0.01 | 0.039 | 0.047
6 | TGFBRAP1 (UniProt Q8WUH2) | -0.098 | -0.253 | 0.128 | 0.048 | -0.038 | -0.059 | 0.11 | 0.097 | 0.195 | 0.011 | -0.124 | 0.048 | -0.008 | 0.134 | 0.047 | -0.061 | 0.097 | -0.051 | 0.076 | -0.109
7 | STK25 (UniProt O00506) | -0.031 | -0.107 | 0.024 | 0.033 | -0.041 | -0.008 | -0.024 | 0.077 | 0.017 | -0.216 | -0.045 | 0.088 | 0.028 | -0.007 | -0.078 | -0.041 | 0.011 | -0.012 | 0.039 | 0.051
8 | SUOX (UniProt P51687) | 0.003 | -0.04 | -0.02 | 0.013 | 0.026 | 0 | 0.005 | 0.012 | -0.07 | -0.31 (active) | 0.02 | 0.013 | -0.047 | -0.031 | -0.01 | 0.031 | -0.037 | -0.022 | 0.001 | 0.042
9 | TBC1D24 (UniProt Q9ULP9) | 0.025 | -0.028 | 0.05 | -0.011 | -0.006 | -0.175 | 0.018 | 0.075 | -0.067 | -0.236 | -0.025 | -0.016 | -0.379 (active) | -0.044 | -0.075 | -0.106 | -0.148 | 0.077 | -0.011 | -0.005
10 | STIM1 (UniProt Q13586) | -0.116 | -0.206 | 0.025 | 0.028 | 0.004 | 0.023 | 0.007 | 0.037 | -0.047 | -0.195 | 0.003 | 0 | -0.075 | -0.029 | -0.001 | -0.048 | 0.011 | -0.047 | 0.052 | 0.032
11 | SPINDOC (UniProt Q9BUA3) | -0.131 | -0.178 | -0.243 | 0.071 | -0.094 | 0.105 | 0.074 | -0.041 | -0.222 | -0.02 | 0.185 | -0.23 | 0.025 | -0.121 | -0.039 | 0.068 | 0 | -0.02 | 0.057 | 0.049
12 | SPECC1 (UniProt Q5M775) | 0.109 | 0.052 | -0.013 | -0.101 | 0.037 | 0.004 | -0.111 | 0.023 | 0.07 | -0.012 | -0.171 | 0.093 | 0.06 | -0.024 | -0.069 | 0 | 0.091 | -0.104 | -0.015 | -0.062
13 | SMAD2 (UniProt Q15796) | -0.067 | -0.347 (active) | 0.065 | 0.11 | -0.032 | -0.014 | 0.014 | 0.078 | -0.158 | -0.018 | 0.001 | -0.235 | -0.316 | 0.016 | 0.025 | -0.142 | 0.043 | 0.039 | -0.045 | -0.052
14 | TGFBI (UniProt Q15582) | -0.089 | -0.211 | -0.044 | -0.33 | -0.026 | 0.068 | -0.128 | 0.118 | 0.171 | -0.142 | 0.017 | 0.171 | 0.054 | -0.005 | -0.014 | -0.037 | -0.06 | -0.113 | 0.006 | 0.098
15 | ST3GAL2 (UniProt Q16842) | -0.28 | -0.562 (active) | -0.053 | -0.053 | -0.038 | 0.062 | 0.005 | 0.011 | -0.071 | -0.474 (active) | -0.103 | 0.036 | -0.017 | 0.107 | 0.129 | -0.02 | 0.093 | 0.138 | 0.06 | -0.136
16 | SSRP1 (UniProt Q08945) | -0.121 | -0.412 (active) | 0.052 | 0.02 | -0.073 | 0.007 | 0.01 | 0.052 | -0.003 | -0.067 | 0.01 | -0.049 | -0.157 | 0.099 | -0.052 | -0.23 (active) | -0.038 | -0.045 | 0.048 | -0.05

Reference: the supplement of paper PMC10849652
